Laboratory results reported in PubChem BioAssay AID1851 (National Center for Advancing Translational Sciences (NCATS), 2009).
In all, about 16,000 compounds went through this assay and about 2,600 (16%) were called active. Another 20% or so got no clear call; they are omitted. Only a sample is shown. Values without a mark were called inactive. The call rests on the fitted dose curve; in most records, active means well fitted curve in the direction sought with a large enough effect; inconclusive means small, poorly fitted or top-dose-only effect, or effect the other way; inactive means no such curve, though single readings can be large or run the other way.

biological target: Cytochrome P450 2D6 (Homo sapiens) (UniProt P10635); assay: Cytochrome panel assay with activity outcomes; conditions: recombinant CYP, pro-luciferin dealkylation, luminescence, p450-cyp2d6; series mostly up to 57.1 µM; activity, negative = inhibition: at the top concentration
On the % scale 0 is the no-effect control and ±100 the full control effect.

Chain of Cytochrome P450 2D6 (Homo sapiens) (P10635 whole entry, looked up): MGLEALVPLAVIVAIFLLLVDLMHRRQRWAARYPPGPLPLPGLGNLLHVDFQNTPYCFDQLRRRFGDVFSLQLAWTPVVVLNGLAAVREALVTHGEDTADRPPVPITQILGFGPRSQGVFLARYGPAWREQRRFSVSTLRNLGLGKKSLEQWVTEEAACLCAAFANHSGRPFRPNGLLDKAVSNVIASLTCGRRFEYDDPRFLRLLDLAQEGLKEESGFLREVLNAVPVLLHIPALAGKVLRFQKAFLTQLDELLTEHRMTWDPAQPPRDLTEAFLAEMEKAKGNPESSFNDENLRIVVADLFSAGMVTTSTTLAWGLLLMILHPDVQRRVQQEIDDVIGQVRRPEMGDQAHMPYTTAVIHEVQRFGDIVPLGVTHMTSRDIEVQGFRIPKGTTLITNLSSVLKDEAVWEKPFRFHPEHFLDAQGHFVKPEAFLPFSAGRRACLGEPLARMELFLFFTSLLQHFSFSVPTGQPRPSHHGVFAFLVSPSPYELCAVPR

Compound | activity, negative = inhibition | AC50
O=C1c2cccc3cccc(c23)C(=O)N1CC1CCN(CC(O)COc2ccc3ccccc3c2)CC1 (stereo not drawn) | – | 0.708 µM (active)
COCCn1c(=O)c(-c2ccc(F)cc2)nc2cnc(Oc3ccccc3)nc21 | -2.23% | –
C[C@@H](C(=O)Nc1ccc2ccccc2c1)[C@@H]1C[C@@]1(C)[C@@H](NC(=O)c1cnccn1)c1ccccc1 | -6.62% | –
O=c1cnc2cnc(Nc3ccccc3)nc2n1CCc1ccccc1 | -1.38% | –
Nc1ccccc1Nc1ccccc1 | – | 22.4 µM (active)
COCCNC(=O)c1cn(Cc2c(F)cccc2Cl)nn1 | 11.7% | –
COc1ccc2[nH]cc(CCNc3cc(-c4ccccc4OC)ncn3)c2c1 | – | 12.6 µM (active)
Cc1ccc2oc(-c3cccc(NC(=S)NC(=O)/C=C/c4ccco4)c3)nc2c1 | 17.9% | –
O=[N+]([O-])c1cccc(/C(=N/N=C/c2ccccc2Br)C23CN4CN(CN(C4)C2)C3)c1 | -6.29% | –
COCCNc1nc(SCc2ccccc2)nc2sc3c(c12)CCC3 | -18.8% | –
Cc1noc2ncnc(Oc3ccc4ccccc4c3)c12 | -14.9% | –
CC(=O)Nc1ccc(S(=O)(=O)N2CCC(N(C)CCC(C)C)CC2)cc1 | – | 8.91 µM (active)
C[C@@]1(C(NC(=O)Cc2ccc(C(F)(F)F)cc2)c2ccc(-c3ccccc3)cc2)C[C@H]1C1CCCCC1 (stereo partly drawn) | 10.9% | –
COC(=O)C/C=C\[C@@H](C)[C@@H](/C=N\O[C@@H](C)CN1CCCCc2nc(C)c(C)cc21)NS(=O)(=O)c1ccc(C)cc1 | 2.33% [at 11.4 µM] | –
Cc1cccc(NC(=O)Cn2c(=O)oc3ccccc32)c1 | – | 3.16 µM (active)
Cc1ccc(NC(=O)CN2CCC(NC(=O)Cc3ccccc3)CC2)cc1C | -27.2% | –
CN(C)CC(CN(C)C)c1ccccn1 | 6.41% [at 11.4 µM] | –
CCOC(=O)c1cnc2c(cnn2C)c1NCCCN(C)C | -15.8% | –
CCC(=O)NC(NCC1CCCO1)C(Cl)(Cl)Cl (stereo not drawn) | -1.46% | –
O=C(Nc1ccc2nc(SCc3ccc(Cl)cc3)sc2c1)c1ccccc1C(=O)N1CCOCC1 | -22.4% | –
Oc1ccc(/C=N/NC(=S)NCc2ccco2)cc1 | 2.33% | –
Cc1ccc(S(=O)(=O)/N=C(/Nc2c(C)n(C)n(-c3ccccc3)c2=O)c2ccc(Cl)cc2)cc1 | -9.19% | –
CSCC[C@H](NC(=O)CC(C)(C)C)c1nc2ccccc2[nH]1 | -2.27% | –
CC(=O)N1CCc2cc(S(=O)(=O)CCC(=O)Nc3c(C)n(C)n(-c4ccccc4)c3=O)ccc21 | 9.42% | –
COc1cc2c(cc1C(F)(F)F)N(C(=O)Nc1cc(F)cc(-c3cccnc3)c1)CC2 | -4.26% | –
Cc1ccc(N=CC2=C(O)CC(c3ccco3)CC2=O)cc1 (stereo not drawn) | -7.41% | –
CCOC(=O)CN1N=C(/C=C/c2ccc(C)cc2)CCC1=O | -3.19% | –

Compound | activity, negative = inhibition | AC50
O=C1c2ccccc2-c2n[nH]c3cccc1c23 | – | 0.398 µM (active)
c1ccc(CNc2nc(-c3ccc4c(c3)OCO4)nc3ccccc23)cc1 | – | 12.6 µM (active)
CCCc1c(O)c2ccccc2n(-c2ccccc2)c1=O | 1.37% | –
NC1=C2NC=N[C@@H]2N(C/C=C\c2ccccc2)C=N1 | -12.6% [at 11.4 µM] | –
O=c1c(-c2ccc(O)cc2)coc2cc(O)cc(O)c12 | 6.84% | –
O=c1[nH][nH]cc1C=Nc1ccccc1O | -5.68% | –
COc1ccc(NC(=O)C2CC(=O)NC3=C2C(=O)CC(C)(C)C3)cc1 (stereo not drawn) | 8.12% | –
O=C(Nc1nccs1)C1Cc2ccccc2CN1S(=O)(=O)c1ccc(F)cc1 (stereo not drawn) | – | 12.6 µM (active)
CCC(C)NC(=O)C1c2cc(OC)c(OC)cc2C(=O)N(C)C1c1cccs1 (stereo not drawn) | 5.81% | –
COC(=O)CC1C(=O)NCCN1C(=O)Nc1ccc(Cl)cc1 (stereo not drawn) | 4.56% | –
C[C@@H]1c2ccccc2CN1CC1=NCCN1 | -9.96% | –
CC(NC(=O)C1(C)CC1(Br)Br)C(C)(C)C (stereo not drawn) | 4.92% | –
COCCn1c(=O)c(-c2cc(F)cc(F)c2)nc2cnc(N(C)C)nc21 | 11.4% | –
OC[C@H]1NC[C@@H](O)[C@@H](O)[C@H]1O | -17.5% | –
O=C(NC1CCCCC1)c1ccc(COCC(F)(F)F)o1 | -12.2% | –
Cc1ccc(NC(=O)CN(C)C(=O)CSc2n[nH]c(N)n2)cc1 | -2.04% | –
O=S(=O)(c1cccc2c(I)cccc12)N1CCCNCC1 | – | 10 µM (active)
Clc1ccccc1-c1nc(NCc2cccs2)c2ccccc2n1 | – | 12.6 µM (active)
Cc1cc(C)n2c(SCC(=O)N(C)C3CCS(=O)(=O)C3)nnc2n1 (stereo not drawn) | -4.18% | –
O=C(Nc1cc2ccccc2oc1=O)C1CCCCC1 | -12.9% | –
CCn1c(-c2ccc3ncccc3c2)n[nH]c1=S | -1.86% | –
Cc1ccc(-n2c(O)cnc2Nc2nc(C)cc(C)n2)cc1 | – | 12.6 µM (active)
Fc1ccc(CSc2nnc(-c3cc4c(s3)-c3ccccc3CC4)o2)cc1 | -7.85% | –
COC(=O)c1ccc(NC(=O)c2cc3sccc3n2C)cc1 | -8.69% | –
O=C1CCCN1CC(O)CS(=O)(=O)c1ccccc1 (stereo not drawn) | -0.283% | –
O=C(O)C(Cl)(c1ccccc1)c1ccccc1 | 6.11% [at 11.4 µM] | –
